USP1 inh = Inhibitors of USP1/UAF1: Primary Screen; Ubiquitin carboxyl-terminal hydrolase 1 (Homo sapiens), O94782; recombinant USP1/UAF1, Ub-Rhodamine cleavage fluorescence; Potency, µM (highest dose often 57.1 µM), for inactives: at the top dose activity change, negative = inhibition, usual class: inhibitors; 390,000 compounds, 0.23% hits; active = well fitted inhibition curve with a large enough effect; inconclusive = small, poorly fitted or top-dose-only effect; inactive = no such curve, though single readings can be large or run the other way; also: potency is read from the fitted curve at half-maximal effect; % is scaled to controls: 0 for no effect and ±100 for the full control effect; nearly all actives have a fitted effect of over 60% in size
Target sequence (O94782 whole entry, looked up): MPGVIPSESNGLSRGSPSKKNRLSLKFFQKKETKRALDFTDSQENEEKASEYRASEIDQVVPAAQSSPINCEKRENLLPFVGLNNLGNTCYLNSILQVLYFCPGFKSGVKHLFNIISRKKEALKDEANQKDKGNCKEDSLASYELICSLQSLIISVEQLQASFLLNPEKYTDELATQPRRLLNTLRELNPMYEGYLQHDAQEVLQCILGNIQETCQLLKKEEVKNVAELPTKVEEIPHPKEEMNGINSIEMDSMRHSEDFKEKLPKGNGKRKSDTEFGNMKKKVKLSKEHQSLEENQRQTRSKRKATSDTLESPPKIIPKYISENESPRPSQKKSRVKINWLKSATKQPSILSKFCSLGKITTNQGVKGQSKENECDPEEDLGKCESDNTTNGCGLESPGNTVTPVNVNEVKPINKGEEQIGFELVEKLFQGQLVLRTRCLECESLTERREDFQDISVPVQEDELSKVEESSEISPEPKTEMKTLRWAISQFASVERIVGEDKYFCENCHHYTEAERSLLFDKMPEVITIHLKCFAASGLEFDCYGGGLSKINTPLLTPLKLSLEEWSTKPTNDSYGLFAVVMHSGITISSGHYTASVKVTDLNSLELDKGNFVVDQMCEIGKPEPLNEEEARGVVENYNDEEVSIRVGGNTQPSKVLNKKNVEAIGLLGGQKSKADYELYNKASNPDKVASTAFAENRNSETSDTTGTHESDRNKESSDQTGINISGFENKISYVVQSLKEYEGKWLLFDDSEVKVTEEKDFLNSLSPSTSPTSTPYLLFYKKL
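Step one: compound is pinned into 1nM USP1/UAF1 in HEPES pH 7.8 buffer with TCEP. Step two: 15 min room-temperature incubation. Step three: Ub-Rho (150nM final) starts cleavage, tracked by fluorescence over six one-minute reads.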
TRHR agonist = qHTS for Small Molecule Agonists and Allosteric Enhancers of Human TRH Receptor: Primary Screen for Agonists | Thyrotropin-releasing hormone receptor (Homo sapiens), P34981 | TRHR cells, calcium flux fluo-8, FDSS agonist mode | activation, % at 2 µM | 360,000 compounds, 0.18% hits | AID 493084, 2011; also: 0% is about no effect
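TRHR-expressing cells loaded with fluo-8 calcium dye; 23 nL library compound pin-transferred, kinetic FDSS fluorescence (Ex 480/Em 530) recorded about 180 s for agonist-induced calcium release, before a 10 nM TRH EC20 addition for potentiator mode.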
D1 antagonist = Antagonist of Human D 1 Dopamine Receptor: qHTS; HEK293 TREx D1 cells, calcium flux, dopamine EC80; stronger effect = lower value; activity change, negative = inhibition, % at 10 µM; 360,000 compounds, 3.2% hits; AID 504652, 2011; in the data active = activity change below about -30%; also: % is scaled to controls: 0 for no effect and ±100 for the full control effect
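Using tetracycline-induced force-coupled D1 Hek293 cells and a calcium dye, signals were followed for 180 s after compound, then for 180 s after EC80 dopamine, to detect inhibitors.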
D1 PAM = Potentiators of Human D1 Dopamine Receptor: qHTS; D(1A) dopamine receptor (Homo sapiens), P21728; HEK293 TREx D1 cells, calcium flux, dopamine EC20 potentiation; potentiation, % at 10 µM; 360,000 compounds, 0.036% hits; AID 504651, 2011; in the data active = potentiation above about 30%; also: 0% is about no effect
TRHR enhancer = qHTS for Small Molecule Agonists and Allosteric Enhancers of Human TRH Receptor: Primary Screen for Enhancers | 360,000 compounds, 0.66% hits | TRHR cells, fluo-8 calcium fluorescence, EC20 TRH enhancement | enhancement, % at 2 µM | Thyrotropin-releasing hormone receptor (Homo sapiens), P34981; in the data active = enhancement above about 30%; also: 0% is about no effect
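TRHR-expressing cells loaded with fluo-8 calcium dye were read kinetically (ex 480/em 530) during compound addition, then stimulated with an EC20 of TRH (10 nM final). Enhancement of the Gq-mediated intracellular calcium response was scored.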
D1 ag = Allosteric Agonists of the Human D1 Dopamine Receptor: qHTS. 360,000 compounds, 1% hits. D(1A) dopamine receptor (Homo sapiens), P21728. AID 504660, 2011. activation, % at 2 µM. HEK293 T-REx D1 cells, calcium flux, agonist mode; also: 0% is about no effect
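Tetracycline-induced HEK293 TREx D1 cells, force-coupled to calcium signalling, were dye-loaded with a no-wash calcium kit. Compound was pin-added after a 10 s baseline. Fluorescence was read kinetically at 1 cycle/s for 180 s, with calcium rises flagged as agonism.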
* marks the source's active call; other numbers are inactive results; ? = inconclusive; / = no result given; ! = a repeat was not active. Sampled rows, rich in hits. Any-hit rate of the full collection: about 4.4%. Rule as the data show it, unless noted: active = activation above about 30%; inactive = the rest.

SMILES	USP1 inh	TRHR agonist	D1 antagonist	D1 PAM	TRHR enhancer	D1 ag
CCOC(=O)c1[nH]c(C)c(C(=O)NC)c1C	-16.3%	-1.0	-5.4	0.9	10.3	1.6
COc1ccc(/C=C/C(=O)c2ccccc2)cc1COc1ccc(F)cc1	-23.1%	3.6	-32.5*	-6.4	-5.0	16.7
CS(=O)(=O)N(CC(=O)NCCSc1ccccc1)c1cc(C(F)(F)F)ccc1Cl	-24.1%	-0.3	-6.2	-0.1	-3.2	5.5
CC1CN(Cc2cc(=O)n3ccsc3n2)CC(C)O1 (centres undefined)	-8.4%	0.2	-49.4*	0.7	1.4	1.3
O=C(NCCc1ccccc1)c1ccc(CSc2nc3ccncc3n2Cc2cccc(F)c2)cc1	-18.2%	-1.8	-35.1*	7.4	7.9	58.6*
COc1ccc2nc(SCC(=O)NC3CCCCC3C)[nH]c2c1 (centres undefined)	-9.8%	-0.5	-39.8*	-14.6	-4.6	0.0
Cc1cc(C)cc(NC(=O)c2nnn(Cc3cc(C)ccc3C)c2N)c1	-6.4%	4.3	-43.9*	0.0	2.7	9.7
CCC(=O)N1c2ccccc2CC1C(=O)NCCc1ccc(Cl)cc1 (centres undefined)	-27.7%	-0.5	-14.0	-0.1	-3.9	-0.7
COc1ccc(NC(=O)C2=CC=CN3CCS(=O)(=O)N=C23)c(OC)c1	-8.0%	/	/	/	/	/
CCOc1ccc(NC(=O)CN2C(=O)C(c3ccccc3)=NC23CCCCCC3)cc1	-27.8%	-1.6	-22.0	-4.5	1.6	0.4
CCOC(=O)C1=C(N)Oc2c(oc(CO)cc2=O)C1c1ccc(Cl)cc1 (centres undefined)	-19.7%	0.5	10.6	1.9	-2.3	-0.1
CCC(C(=O)Nc1cc(-c2nc3cccnc3s2)ccc1C)c1ccccc1 (centres undefined)	7.7%	0.5	34.6	3.1	7.7	-0.2
CCOc1ccc(C(=O)Nc2nc(-c3ccc(Br)cc3)ns2)cc1	-3.0%	0.1	1.0	-1.9	6.2	-1.2
CCC(C)Nc1nc2c(c(=O)n(C)c(=O)n2C)n1Cc1ccc(F)cc1 (centres undefined)	-16.4%	-1.9	-85.2*	-21.2	-4.1	-0.8
COc1ccccc1CNC(=O)C1(c2cccs2)CCOCC1	-14.0%	0.1	/	-2.8	-2.7	-1.3
COc1ccccc1Oc1nnnn1-c1ccc(C(N)=O)cc1	0.4%	-0.1	-11.1	2.8	-1.2	0.9
COc1ccc(C(=O)C(CCCCC(CN(C)C)C(=O)c2ccc(OC)cc2)CN(C)C)cc1 (centres undefined)	-9.8%	3.1	-39.6*	-10.0	-3.1	24.3
CC(=O)N1CCCC1c1nc2ccccc2n1Cc1ccccc1C (centres undefined)	-8.5%	0.2	-3.1	-2.5	-0.9	20.2
Cc1cc(C)c(OCC(=O)Nc2ccccc2N2CCOCC2)c(C)c1	-13.1%	7.2	4.2	2.2	3.4	43.8*
COc1ccc(-c2cn3c(C)c(C(=O)N4CCc5ccccc5C4)sc3n2)cc1	-8.6%	-0.5	-30.6*	-6.8	-1.4	3.8
N#C/C(=C\c1ccc(-c2ccccc2C(=O)O)o1)c1nc2ccccc2[nH]1	?	46.0*!	-2.9	-0.8	0.3	38.2*
CCOC(=O)c1cccc(NC(=O)CCc2nc(-c3ccc(C)cc3)no2)c1	-9.6%	-0.3	-21.7	3.9	4.6	31.4*
Cc1ccc(C)c(NS(=O)(=O)c2cc(C(=O)NCc3ccccn3)ccc2Cl)c1	-6.0%	0.1	-14.1	12.1	6.4	0.4
Cc1nc2nc[nH]n2c(=O)c1NS(=O)(=O)c1ccc(Br)cc1	-9.1%	0.6	15.0	-0.3	-3.0	0.4
CCn1c(=O)c2cc(C(=O)NCCc3cc(OC)ccc3OC)sc2c2ccccc21	?	-0.3	-4.8	-3.9	-7.5	0.4
SMILES	USP1 inh	TRHR agonist	D1 antagonist	D1 PAM	TRHR enhancer	D1 ag
C[C@H](NC(=O)c1nc[nH]c1C(=O)N[C@@H](Cc1ccccc1)C(=O)OCc1ccccc1)C(=O)OCc1ccccc1	-22.9%	2.9	-30.9*	-1.3	-3.2	17.5
Cc1ccc2nc(/C(C#N)=C/c3ccc(-c4ccccc4C(=O)O)o3)[nH]c2c1	31.6µM*	70.2*	-10.0	-4.7	1.1	49.2*
Cc1nn(C(=O)c2ccccc2F)c(C)c1S(=O)(=O)N1CCOCC1	-1.6%	0.7	-10.2	3.4	-5.2	0.9
NC(N)=NC(N)=Nc1cccc2ccccc12	?	0.3	-10.1	1.2	1.9	1.1
CC(=O)c1cc(NC(=O)c2ccc(Cl)cc2)c(=O)oc1/C=C/N(C)C	-12.1%	38.9*	-17.9	2.5	-2.9	107.8*
CCCc1cc(=O)[nH]c(SCC(=O)N(C)CC(=O)Nc2ccc(C)cc2)n1	-9.2%	0.1	-36.0*	-8.0	5.3	2.1
CCc1ccc(NC(=O)N2CC=C(c3c[nH]c4ccccc34)CC2)cc1	-20.4%	0.3	-18.9	2.2	11.1	2.9
O=C(CCc1nc2cccnc2n1Cc1cccs1)Nc1cccc(C(F)(F)F)c1	?	0.4	6.9	0.8	5.5	1.6
CC(=O)c1cccc(NC(=O)C2CCN(S(=O)(=O)c3ccc4c(c3)CCCN4C(C)=O)CC2)c1	-12.1%	-0.2	3.6	-3.2	-5.8	0.0
COc1ccccc1NC(=O)c1nnn(Cc2ccccc2)c1NC(C)=O	-13.0%	-0.9	-48.0*	1.1	3.2	3.0
CCc1ccc(NC(=O)CSc2nc(C)cc(COC)c2C#N)cc1	-23.7%	-1.8	-10.8	2.1	17.4	1.8
CCOC(=O)c1cccc(NC(=O)NC2COc3ccccc3C2)c1 (centres undefined)	3.6%	-0.2	-8.9	-0.2	2.6	5.3
CN1CCN(C(=O)C2CCCN(S(=O)(=O)c3ccc(Br)cc3)C2)CC1 (centres undefined)	-3.0%	0.9	14.6	2.9	6.9	3.5
OC(CNCCNc1ncccc1C(F)(F)F)Cn1ccc2ccccc21 (centres undefined)	-21.7%	0.1	-35.9*	-0.9	1.5	26.1
Cc1ccc(-n2nc(C(=O)NCc3ccc(F)cc3Cl)c3c4ccccc4n(C)c3c2=O)cc1	-25.3%	-1.0	8.2	1.7	11.0	1.0
COc1ccc(COc2ncnc3ccc(Br)cc23)cc1F	-13.4%	0.9	18.7	31.7*	-0.2	3.8
